Measurements published in PubChem BioAssay (NCI).
The panel holds about 83,000 compounds, 20% with a hit somewhere; the sample as a whole holds those more often.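 Interpretation: 100, growth as untreated; towards 0, rising growth inhibition; 0, no net growth; 0 to -100, cell death. Compounds scoring below 10 were considered active.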 A number with no mark means an inactive call. Active and inactive are the calls of the source.

Legend:
Assay in all cases: NCI-60 one-dose screen, 48 h (100 = growth as untreated, 0 = no growth, -100 = all killed)
Settings in all cases: 10 µM unless noted
SK-MEL-2 melanoma = system: SK-MEL-2 melanoma
EKVX NSCLC = system: EKVX NSCLC
SN12C renal = system: SN12C renal
UO-31 renal = system: UO-31 renal
TK-10 renal = system: TK-10 renal
ACHN renal = system: ACHN renal
CAKI-1 renal = system: CAKI-1 renal
A498 renal = system: A498 renal
CCRF-CEM leukemia = system: CCRF-CEM leukemia
MOLT-4 leukemia = system: MOLT-4 leukemia

| Structure (SMILES) | growth (SK-MEL-2 melanoma) | growth (EKVX NSCLC) | growth (SN12C renal) | growth (UO-31 renal) | growth (TK-10 renal) | growth (ACHN renal) | growth (CAKI-1 renal) | growth (A498 renal) | growth (CCRF-CEM leukemia) | growth (MOLT-4 leukemia) |
| --- | --- | --- | --- | --- | --- | --- | --- | --- | --- | --- |
| Cc1ccc(/C=C/C(=O)Nc2ncc(Cc3ccc(F)cc3)s2)o1 | 46.9% | 48.5% | 66.3% | 40.4% | 61.9% | 56.3% | 35.4% | 27.3% | 45.1% | 35% |
| O=C(CSc1nc(-c2ccccc2)cc(=O)[nH]1)Nc1nc(-c2ccccc2)cs1 | 96.9% | 75.7% | 102% | 65.2% | 106% | 95.2% | 75.1% | 114% | 96.2% | -17.6% (active) |
| c1ccc(CCNc2c3ccccc3nc3ccccc23)cc1 | 86.3% | 36.3% | 33.1% | 24.2% | 53.2% | 21.6% | 30.3% | -5.19% (active) | 53.3% | 24.6% |
| O=c1c2ccccc2c(=O)c2c1sc1c(=O)c3ccc(O)cc3c(=O)c12 | -60.2% (active) | -57.7% (active) | -88.2% (active) | -52% (active) | -95.4% (active) | -77.3% (active) | -68.5% (active) | -98.3% (active) | -23.3% (active) | -40.1% (active) |
| CCNc1nc(O)c(/C=C2\C=Nc3ncccc32)s1 | -48.7% (active) | 14.1% | 12.6% | 7.47% (active) | -3.75% (active) | 0.663% (active) | 20.6% | -54.2% (active) | 3.01% (active) | -6% (active) |
| C[C@H](C(=O)N(CCc1ccc(Cl)c(Cl)c1)Cc1cncs1)[C@@H]1CC[C@H](C[C@H](C)n2cc(CN3CCC(c4ccc(Cl)cc4)CC3)nn2)O1 | 106% | 95.4% | 97.5% | 82.2% | 104% | 102% | 87.9% | 108% | 94.3% | -70% (active) |
| C=CCOC(=O)C1=C(C)N(CC)C(=O)NC1c1c(Cl)n(C)c2ccccc12 (stereo not given) | 108% | 98.4% | 102% | 76.1% | 102% | 82.2% | 61.5% | 95% | -28% (active) | 93.7% |
| C=C(C)[C@@H]1CCC[C@]2(C(=O)O)CC[C@]3(C)[C@@H](CC[C@@H]4[C@@]5(C)C/C(=C/c6ccncc6)C(=O)C(C)(C)[C@@H]5CC[C@]43C)[C@@H]12 | 48.3% | 24.9% | 25.7% | 19.7% | 52.2% | 26.8% | 31.4% | 57.7% | 0.771% (active) | 6.38% (active) |
| CC[N+]1(CC)CC[N+]2(CCCC(C)CC2)CC1 (stereo not given) | 110% | 100% | 96.4% | 94.7% | 104% | 104% | 101% | 95.8% | 107% | 105% |
| CN(C)CCCNC(=O)c1cncnc1Nc1ccc(OCc2cccc(F)c2)c(Cl)c1 | -35.7% (active) | 62.8% | 28.7% | -4.99% (active) | -71.7% (active) | -36.8% (active) | -19.3% (active) | -8.81% (active) | -34.2% (active) | -40.9% (active) |
| NC(=O)c1c(NC(=O)c2cccc(C(F)(F)F)c2)sc2c1CCC(=O)C2 | -18.5% (active) | 9.15% (active) | 3.64% (active) | -95.9% (active) | 5.23% (active) | -93.4% (active) | -55% (active) | 53.2% | 0.959% (active) | -18.1% (active) |
| CC(C)(C)n1cc(-c2ccnc(NCCCNS(=O)(=O)c3ccc(C(F)(F)F)cc3)c2)c(-c2cccc(F)c2)n1 | 93.6% | 78.7% | 82.8% | 78% | 108% | 85.7% | 90.3% | 92.5% | 73.8% | 65.3% |
| CCOC(=O)C(=Cc1ccc(-c2ccccc2)cc1)C(=O)OCC | 51.8% | 95% | 67.3% | 55.4% | 66% | 34% | 85.6% | 108% | 1.19% (active) | -3.57% (active) |
| COc1ccc(-c2nc(/C=C3\C(=O)N(C)c4ccccc43)c3ccccn23)cc1 | 83.7% | 113% | 82.3% | 69.3% | 60.1% | 64.5% | 94.1% | 103% | 71.7% | 95.7% |
| COc1ccc(CCN(CC(=O)N(CC(N)=O)C2CCC[C@@H]2OCc2ccccc2)C(=O)CN(C(=O)CN(CCc2ccc(Cl)cc2)C(=O)CN(C(=O)CN(C)Cc2ccccc2F)[C@H](C)C2CCCCC2)[C@H](C)C2CCCCC2)cc1OC (stereo not given in full) | 1.88% (active) | 30.8% | 35.3% | 37.3% | 15.6% | 28.8% | 94.7% | 32% | 7.58% (active) | -37% (active) |
| C#CC#CC#CC#CC#CC#CC#CC#CCC1OC[C@H](COC(=O)O[C@@H](C(=O)O[C@H]2C[C@@]3(O)[C@@H](OC(=O)c4ccccc4)[C@@H]4[C@]5(OC(C)=O)CO[C@@H]5C[C@H](O)[C@@]4(C)C(=O)[C@H](OC(C)=O)C(=C2C)C3(C)C)[C@@H](NC(=O)c2ccccc2)c2ccccc2)O1 (stereo not given in full) | 36.2% | 60.2% | 31.2% | 95.1% | 84.9% | 69.8% | 59.5% | -1.18% (active) | 15.1% | 28.5% |
| Cc1ccnc(Nc2ccc([N+](=O)[O-])c(NCCN3CCOCC3)n2)c1 | 51.5% | 96.4% | 36.6% | 34.2% | 79.4% | 38.6% | 65.6% | 24.9% | 7.5% (active) | 11.7% |
| N#Cc1c(-c2ccccc2)nc(SCc2nnc(-c3ccc(Cl)cc3)o2)[nH]c1=O | 80.4% | 95.5% | 97.6% | 74.6% | 90.6% | 109% | 93.6% | 107% | 85.5% | 79.9% |
| O=C(/C=C/C12c3ccccc3C(c3ccccc31)C1C(=O)NC(=O)C12)c1ccc(Br)cc1 (stereo not given) | 52.2% | 60.2% | 46.2% | 41.4% | 61.2% | 66.2% | 56.4% | 60.2% | -3.91% (active) | 3.02% (active) |
| C/C(=N\O)[C@@H]1CC[C@]2(CO)CC[C@]3(C)[C@H](CC[C@@H]4[C@@]5(C)CCCNC(C)(C)[C@@H]5CC[C@]43C)[C@@H]12 | 95.2% | 92.7% | 85.4% | 69.3% | 109% | 98.6% | 79.4% | 107% | 58.9% | 33.3% |
| CCOC(=O)c1cnc2c(N=Nc3ccc(OC)cc3)c(N)nn2c1N | 102% | 103% | 95.2% | 94.2% | 104% | 109% | 96.6% | 92.5% | 103% | 88% |
| Cc1ccc(NC(=O)Cn2c(Br)nc3c2c(=O)n(C)c(=O)n3C)cc1 | 84.9% | 55.5% | -30% (active) | 14.1% | 9.94% (active) | -66.6% (active) | 53% | -6.02% (active) | 40.7% | 58.8% |
| CC1=C(CCC(C)NCc2ccc(OCCCN3CCCCC3)cc2)C(C)(C)CCC1 (stereo not given) | -82.1% (active) | -39.1% (active) | -60.7% (active) | -95.5% (active) | -94.3% (active) | -83.6% (active) | -55.7% (active) | -71.5% (active) | -39.6% (active) | -41.7% (active) |
